Screening data from PubChem.
BAZ2B block = qHTS Assay for Inhibitors of BAZ2B; Bromodomain adjacent to zinc finger domain protein 2B (Homo sapiens), Q9UIF8; AlphaScreen BAZ2B-H3K14Ac peptide displacement; Potency, µM (top dose mostly 114 µM), without a hit: at the top dose activity change, negative = inhibition, usual class: inhibitors; 360,000 compounds, 4.4% hits; AID 504333, 2011; also: % is scaled to controls: 0 for no effect and ±100 for the full control effect; nearly all actives have a fitted effect of over 60% in size
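BAZ2B 50 nM plus b-H3(5-23)K14Ac 50 nM, PBS pH 7.4/0.01% Tween-20, 30 min RT; compound added (max 110 uM), 30 min RT; streptavidin donor/Ni-chelate acceptor beads 10 ug/mL final, 20 min dark; AlphaScreen read.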
GLS inh = qHTS for Inhibitors of Glutaminase (GLS). Glutaminase kidney isoform, mitochondrial (Homo sapiens), O94925. GLS enzymatic activity, qHTS titration. Potency, µM (titrated, usually from 45.5 µM), inactives show top-dose activity change, negative = inhibition, most hits filed as inhibitors. 410,000 compounds, 0.21% hits. AID 624170, 2012; also: % is scaled to controls: 0 for no effect and ±100 for the full control effect
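Coupled fluorescence readout: glutamate oxidase/HRP/Amplex Red detect glutamate formed by hKGA from L-glutamine (1 mM solution added). Buffer 45 mM KH2PO4 pH 8.2, 0.02% Tween-20; reads at t0 and 30 min RT.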
G9a block = qHTS Assay for Inhibitors of Histone Lysine Methyltransferase G9a; Histone-lysine N-methyltransferase EHMT2 (Homo sapiens), Q96KQ7; G9a H3K9 monomethylation, AlphaScreen, 2 h; Potency, µM (titrated, usually from 102 µM), without a hit: at the highest dose activity, negative = inhibition, actives largely listed as inhibitors; 350,000 compounds, 8.8% hits; also: % is scaled to controls: 0 for no effect and ±100 for the full control effect; nearly all actives have a fitted effect of over 75% in size
Target sequence (Q96KQ7 913-1193 limits assumed): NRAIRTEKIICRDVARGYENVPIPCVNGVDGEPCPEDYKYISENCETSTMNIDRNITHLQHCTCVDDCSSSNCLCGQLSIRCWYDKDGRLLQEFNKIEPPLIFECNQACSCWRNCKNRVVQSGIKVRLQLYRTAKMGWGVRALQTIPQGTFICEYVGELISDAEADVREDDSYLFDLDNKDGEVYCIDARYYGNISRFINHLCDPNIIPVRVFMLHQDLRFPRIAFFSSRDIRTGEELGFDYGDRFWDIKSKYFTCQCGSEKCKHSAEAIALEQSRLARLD
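Methyltransferase reactions run at room temperature for 2 h (20 nM enzyme, 500 nM biotin-H3K9 peptide, 20 uM SAM) after a 15 min compound preincubation; product detected by AlphaScreen beads and anti-H3K9me1 antibody.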
JMJD2A Tudor inh = qHTS Assay for Inhibitors of JMJD2A-Tudor Domain. Lysine-specific demethylase 4A (Homo sapiens), O75164. Potency, µM (highest dose often 114 µM), inactives show at the top dose activity change, negative = inhibition, usual class: inhibitors. AlphaScreen JMJD2A-Tudor / H3K4me3 peptide binding. 390,000 compounds, 4.4% hits; also: % is scaled to controls: 0 for no effect and ±100 for the full control effect; nearly all actives have a fitted effect of over 50% in size
HP1b binding inh = HTS for Inhibitors of HP1-beta Chromodomain Interactions with Methylated Histone Tails | 390,000 compounds, 0.56% hits | AID 540317, 2011 | AlphaScreen HP1-beta / biotin-H3K9me3 peptide binding | Potency, µM (titrated, usually from 114 µM), for the others: at the top dose activity change, negative = inhibition, most hits filed as inhibitors; also: nearly all actives have a fitted effect of over 70% in size
Target sequence (P83916 whole entry, looked up): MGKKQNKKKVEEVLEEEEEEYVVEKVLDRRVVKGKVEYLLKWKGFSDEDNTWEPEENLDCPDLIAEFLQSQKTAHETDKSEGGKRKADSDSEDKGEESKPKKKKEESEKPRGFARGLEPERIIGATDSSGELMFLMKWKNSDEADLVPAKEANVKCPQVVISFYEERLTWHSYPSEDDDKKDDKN
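AlphaScreen: HP1-beta (50 nM) preformed 30 min with biotin-H3(1-18)K9me3 peptide (50 nM) in PBS pH 7.4, 0.01% Tween-20. Compound added for 30 min at RT, then streptavidin donor/nickel chelate acceptor beads (10 ug/mL) for 30 min.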
Starred values were filed as active, the others as inactive; u = inconclusive; x = no result given; [ ] = another dose, or the depositor's remark. A selection: hits, their analogues and other compounds. The true share with any hit is near 10%. Calls follow the shape of the dose curve; as a rule, active = well fitted curve in the direction sought with a large enough effect; inconclusive = small, poorly fitted or top-dose-only effect, or another doubt; inactive = no such curve, though single readings can be large; an effect the other way counts as inactive or inconclusive. Potency is read from the fitted curve at half-maximal effect.

SMILES	BAZ2B block	GLS inh	G9a block	JMJD2A Tudor inh	HP1b binding inh
CCOc1cc(N2CCOCC2)c(OCC)cc1NC(=O)c1ccc2ccccc2n1	16µM*	0%	18µM*	22µM*	u
C[C@@H](C(=O)Nc1ccc2ccccc2c1)[C@@H]1C[C@@]1(C)[C@@H](NC(=O)c1cnccn1)c1ccccc1	-5%	-1%	50µM*	-11%	38%
O=C(c1cc(-c2ccccc2)nn1CC1CC(c2cccnc2)=NO1)N1CCOCC1 (stereo not given)	x	0%	x	u	24%
C[C@H]1O[C@H](O[C@H]2[C@H](O[C@@H]3CC[C@@]4(C)C(CC[C@]5(C)C4CC=C4[C@@H]6CC(C)(C)CC[C@]6(C(=O)O[C@@H]6O[C@H](CO)[C@@H](O)[C@H](O)[C@H]6O)CC[C@]45C)C3(C)C)O[C@H](C(=O)O)[C@@H](O)[C@@H]2O)[C@@H](O)[C@@H](O)[C@@H]1O (stereo not given in full)	7%	u	12%[12.7 µM]	-14%	52%
CN1CCN(C(=O)c2ccc3c(Cl)c4c(nc3c2)CCCC4)CC1	u	12%	17%	-7%	13%
c1coc(CNc2nc3ccccc3s2)c1	-14%	0%	17%[2.33 µM]	-19%	6%
CN(C)S(=O)(=O)c1cccc(NC(=S)NC(=O)c2ccco2)c1	-6%	2%	40µM*	u	18%
Cc1ccc(C(C)C)c(OCC(=O)Nc2ccc(N3CCOCC3)cc2N2CCOCC2)c1	0%	-10%	25µM*	-16%	18%
COc1cccc(-n2c(C)c3c(OC)cccc(=O)c3c2C)c1	56µM*	0%	u	u	-19%
COc1cc(CCC(=O)OCC(=O)Nc2cc(S(=O)(=O)N3CCOCC3)ccc2Cl)cc(OC)c1OC	x	8%	x	-5%	16%
Cc1ccc(C(=O)Nc2nnc(-c3ccco3)o2)cc1C	u	1%	6%	-5%	37%
O=C1/C(=C\c2ccc(O)c(O)c2)N=C2CCCCCN12	u	2.5µM*	28µM*	3.2µM*	-4%
C=CCOc1ccccc1CN1CCSCC1	56µM*	16%	u	6.3µM*	u
COc1ccc(-c2cc(=O)c3cc(OC)ccc3[nH]2)cc1	-2%	0%	79µM*	-7%	28%
C/C(=N\Nc1ccccn1)c1ccc(S(=O)(=O)NCc2ccco2)cc1	50µM*	12%	-14%[59 µM]	-30%[57.1 µM]	u
c1ccc(-c2nc3ccccc3[nH]2)cc1	3%	11%	-3%[12.7 µM]	-8%	35%
Cc1ccc(-c2nc(S(=O)(=O)c3ccc(C)cc3)c(SCC(=O)NCC3CCCO3)o2)cc1 (stereo not given)	-2%	3%	45µM*	-4%	19%
CCS(=O)(=O)N1CCN(S(=O)(=O)c2ccc(Cl)s2)CC1	50µM*	-3%	16µM*	-1%	38%
O=C1c2ccccc2C(Nc2ccc3c(c2)OCO3)N1Cc1ccc2c(c1)OCO2 (stereo not given)	20µM*	-2%	40µM*	45µM*	u
Cc1ccc2c(-c3csc(N)n3)c[nH]c2c1	-27%	x	45µM*	x	x
CCN(CC)S(=O)(=O)c1ccc(NC(=O)[C@H](CCSC)N2Cc3ccccc3C2=O)cc1	-28%	-5%	-27%[59 µM]	-20%	15%
Cc1ccc(/C=C/C(=O)NCC2COc3ccccc3O2)o1 (stereo not given)	u	0%	u	56µM*	u
CC1CCCCN1C(C(=O)O)c1ccccc1 (stereo not given)	-19%	1%	-15%	-11%	28%
Cn1c(=O)c2c(ncn2CC(=O)N2CCN(S(=O)(=O)c3ccc(Cl)cc3)CC2)n(C)c1=O	-8%	0%	x	-10%	33%
CC(/C=N/n1c(-c2cccnc2)n[nH]c1=S)=C\c1ccccc1	u	u	0.89µM*	20µM*	17%
SMILES	BAZ2B block	GLS inh	G9a block	JMJD2A Tudor inh	HP1b binding inh
CCCCC(CC(O)COCC(C)C)C(=O)NNC(=S)Nc1ccccc1 (stereo not given)	0%	12%	8.9µM*	1%	27%
Cc1ccc(C2(c3noc(CN(C)CC4COCCO4)n3)CCCC2)cc1 (stereo not given)	1%	-4%	x	-4%	66%
Cc1cccc(-n2c(SCC(=O)Nc3ccccc3Cl)nc3n[nH]c(C)c3c2=N)c1	-10%	-3%	4%[59 µM]	-34%	-11%
CCN(CC)CCCNC(=O)C(C)n1c2ccccc2c2nc(=O)cc(C)n21 (stereo not given)	25%	1%	22%	-13%	34%
CSCCC(=O)Nc1nc(-c2ccccn2)cs1	20µM*	1%	8.9µM*	89µM*	9%
O=C1CCC(C(=O)N2CCCCO2)CN1Cc1cccc(F)c1 (stereo not given)	2%	2%	18%	-14%	26%
